Assay results taken from PubChem BioAssay (NCATS).
“And” between values parts separate entries of the source, which are not always exact repeats. Equal entries are not always repeated. Results filed as inconclusive are left out. Values without a mark were called inactive. The source made the active and inactive calls. Calls come from the whole dose curve; as a rule, active = well fitted activation curve with a large enough effect; inconclusive = small, poorly fitted or top-dose-only effect; inactive = no such curve, though single readings can be large or run the other way. Starred links: 1 amine or outer side, 2 acyl side, 3 side chain; linkers in the order of their positions; H or OH if unused. Positions of bridges follow the written chain, without caps; N, C: chain ends. Non-standard residues stand in square brackets, D forms with d. Residues, ends and D or L forms follow the SMILES beside them. Chains are numbered I, II in the order given. Actinocin(9to1) = Cc1c2oc3c(C)ccc(C(=O)[*:1])c3nc-2c(C(=O)[*:2])c(N)c1=O; NMeV = CN[C@H](C(=O)O)C(C)C; Sar = CNCC(=O)O

biological target: Cellular tumor antigen p53 (Homo sapiens) (UniProt P04637); experiment: Primary qHTS for small molecule compounds that upregulate eGFP-tagged delta133p53alpha (in N-terminal) cells. (AID 2060322); conditions: NCI-H358 eGFP-delta133p53alpha fluorescence, 24 h; activation: hits give high values; note: nearly all actives have a fitted effect of over 75% in size;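 for activation: series mostly up to about 56 µM; 0% = DMSO vehicle and 100% = reference activator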
Sequence (P04637 whole entry, looked up): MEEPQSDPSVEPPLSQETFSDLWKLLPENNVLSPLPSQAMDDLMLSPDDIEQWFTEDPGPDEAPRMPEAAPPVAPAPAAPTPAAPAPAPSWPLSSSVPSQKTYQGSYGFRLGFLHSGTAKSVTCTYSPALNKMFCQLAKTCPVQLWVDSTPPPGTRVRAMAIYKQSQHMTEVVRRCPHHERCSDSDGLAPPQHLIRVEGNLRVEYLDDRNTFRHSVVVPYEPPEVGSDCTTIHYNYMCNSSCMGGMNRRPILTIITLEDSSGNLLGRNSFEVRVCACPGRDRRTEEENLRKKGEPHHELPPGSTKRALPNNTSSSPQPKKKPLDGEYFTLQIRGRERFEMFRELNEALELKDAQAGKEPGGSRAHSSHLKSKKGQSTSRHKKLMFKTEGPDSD
Outline: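 NCI-H358 cells pre-induced 24 h with 10 ng/ml doxycycline to express N-terminal eGFP-delta133p53alpha, then dosed 24 h at 37C without doxycycline; fixed, Hoechst-stained, GFP intensity by laser scanning cytometry, normalized to DMSO (0%) and 57.5 uM 5-azacytidine (100%).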
Potency is the fitted concentration of half-maximal effect.

Structure (SMILES) | activation | Potency
CCOC(=O)NNc1ccc(N(CC)CC(C)O)nn1 (stereo not given) | 15.1% | 
CCCCC1=NC2(CCCC2)C(=O)N1Cc1ccc(-c2ccccc2-c2nn[nH]n2)cc1 | 6.69% | 
NC(=O)NS(=O)(=O)c1ccc(Cl)cc1 | 1.69% | 
NS(=O)(=O)c1cc2c(cc1Cl)NC(CSCc1ccccc1)=NS2(=O)=O | -16.7% | 
[O-][n+]1ccccc1SSc1cccc[n+]1[O-] |  | 379 nM (active)
N#CCC(=O)NN | 15.9% | 
Cc1cnc(NS(=O)(=O)c2ccc(N)cc2)nc1 | 2.82% | 
CN(C)CCN(Cc1ccsc1)c1ccccn1 | -27.6% | 
CCOC(=O)c1ccc(O)cc1 | -12.6% | 
NC(=O)N/N=C/c1ccc([N+](=O)[O-])o1 | 16.7% and -23.4% | 
O=C1c2ccccc2S(=O)(=O)N1CCCCN1CCN(c2ncccn2)CC1 | 13.4% | 
CCC(CC)[C@H](NC(C)=O)[C@@H]1[C@H](O)[C@@H](C(=O)O)C[C@@H]1N=C(N)N | 7.36% | 
CN1C(=O)CC(c2ccccc2)C1=O (stereo not given) | 10.7% | 
CCCOC(=O)c1ccc(O)cc1 | -10% | 
COc1ccc(CCC(=O)c2c(O)cc(O[C@@H]3O[C@H](CO)[C@@H](O)[C@H](O)[C@@H]3O[C@@H]3O[C@@H](C)[C@H](O)[C@@H](O)[C@@H]3O)cc2O)cc1O | 22.6% | 
c1ccc2sc(SN3CCOCC3)nc2c1 | 8.37% | 
CCCOC(=O)c1ccccc1 | -2.82% | 
CCCCCC1Nc2cc(C(F)(F)F)c(S(N)(=O)=O)cc2S(=O)(=O)N1 (stereo not given) | -4.18% | 
CCCC(=O)O[C@]1(C(=O)CCl)[C@@H](C)C[C@H]2[C@@H]3CCC4=CC(=O)C=C[C@]4(C)[C@@]3(F)C(=O)C[C@@]21C | -8.37% | 
COc1ccc(S(=O)(=O)Nc2nnc(CC(C)C)s2)cc1 | -11.7% | 

Structure (SMILES) | activation | Potency
COC(=O)C1=CO[C@@H](O)[C@@H]2C(CO)=CC[C@@H]12 | 4.38% | 
CN1CCN(N)CC1 | 0.837% | 
CC[C@H]1OC(=O)[C@H](C)[C@@H](O[C@H]2C[C@@](C)(OC)[C@@H](O)[C@H](C)O2)[C@H](C)[C@@H](O[C@@H]2O[C@H](C)C[C@H](N(C)C)[C@@H]2O)[C@](C)(O)C[C@@H](C)CN(C)[C@H](C)[C@@H](O)[C@]1(C)O | 2.23% | 
COc1cc(C(=O)N2CCOCC2)cc(OC)c1OC | 20.9% | 
CC(Oc1c(Cl)cccc1Cl)C1=NCCN1 (stereo not given) | 3.35% | 
Cc1cc(O)c2ccccc2c1O |  | 34700 nM (active)
CC=CCC(C)C(O)C1C(=O)NC(CC)C(=O)N(C)CC(=O)N(C)C(CC(C)C)C(=O)NC(C(C)C)C(=O)N(C)C(CC(C)C)C(=O)NC(C)C(=O)NC(C)C(=O)N(C)C(CC(C)C)C(=O)N(C)C(CC(C)C)C(=O)N(C)C(C(C)C)C(=O)N1C (stereo not given) | -6.27% | 
CCN(CC)CCN | -0.837% | 
CCCCN(CCCC)CC(O)c1cc(Cl)cc2c1-c1ccc(Cl)cc1C2=Cc1ccc(Cl)cc1 (stereo not given) | 12% | 
CC(C)CCCC(C)NCCC(C)C (stereo not given) | -13.4% | 
C=C1C(=CC=C2CCCC3(C)[C@@H]([C@H](C)C=CC=CC(O)(CC)CC)CC[C@@H]23)C[C@@H](O)C[C@@H]1O (stereo not given in full) | -6.37% | 
Cc1c2oc3c(C)ccc(C(=O)N[C@@H]4C(=O)N[C@H](C(C)C)C(=O)N5CCC[C@H]5C(=O)N(C)CC(=O)N(C)[C@@H](C(C)C)C(=O)O[C@@H]4C)c3nc-2c(C(=O)N[C@@H]2C(=O)N[C@H](C(C)C)C(=O)N3CCC[C@H]3C(=O)N(C)CC(=O)N(C)[C@@H](C(C)C)C(=O)O[C@@H]2C)c(N)c1=O (I: T[dV]P[Sar][NMeV] / II: T[dV]P[Sar][NMeV]; ester I:1-I:C, II:1-II:C; linker I:N-II:N via Actinocin(9to1)) |  | 11 nM (active)
CC(C)[N+](C)(C)CC(O)COc1cccc2ccccc12 (stereo not given) | -17.5% | 
CCOC(=O)N[C@@H]1CC[C@@H]2[C@@H](C1)C[C@H]1C(=O)O[C@H](C)[C@H]1[C@@H]2C=Cc1ccc(-c2cccc(F)c2)cn1 | 8.14% | 
CCOc1cc(NC(C)=O)ccc1C(=O)OC | -3.95% | 
O=S(c1cc(Cl)cc(Cl)c1O)c1cc(Cl)cc(Cl)c1O | -0.565% | 
O=C(c1cccc(Br)c1)N1CCC(N2CCCC2)CC1 | -15.6% | 
COc1cnc(NS(=O)(=O)c2ccc(N)cc2)nc1 | 2.51% and 10.3% | 
CCCCC(C)(C)[C@H](O)C=C[C@H]1[C@H](O)CC(=O)[C@H]1CC=CCCCC(=O)O | 1.38% | 
CC=CC(=O)N(CC)c1ccccc1C | -8.73% | 
